Data as given in PubChem BioAssay (EPA / NIEHS).
Records with an inconclusive call do not appear. The source made the active and inactive calls. The calls were made as follows, unless noted: active = hit-call score of the fitted dose curve at least 0.9, where 1 is the maximum; inactive = score below 0.9.

How the values were obtained:
[1] = CCTE_Mundy_HCI_Cortical_Synap_Neur_Matur_NeuriteSpotCountPerNeuron: CCTE's Synaptogenesis and Neurite Maturation Assay in rat cortical cells for Neurite Spot Count per Neuron Count, Mundy Lab (AID 2284215)
In short: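 Developing rat cortical neurons, with glia suppressed by AraC, are exposed to chemicals from DIV 7 to DIV 12. Automated fluorescence imaging of MAP2-labelled neurites and synaptophysin puncta yields a count per neuron, normalised against DMSO wells.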

[2] = CCTE_Mundy_HCI_Cortical_Synap_Neur_Matur_SynapseCount: CCTE's Synaptogenesis and Neurite Maturation Assay in rat cortical cells for Synapse Count, Mundy Lab (AID 2284218)
In short: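 Rat primary cortical cultures, AraC at DIV 5, chemical dosing DIV 7 to DIV 12 (288.33 h). Fixed cells stained for MAP2, synaptophysin and Hoechst; synapses per neuron counted by high-content imaging, loss of signal versus DMSO.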

[3] = CCTE_Mundy_HCI_Cortical_Synap_Neur_Matur_CellBodySpotCount: CCTE's Synaptogenesis and Neurite Maturation Assay in rat cortical cells for Cell Body Spot Count, Mundy Lab (AID 2284223)
In short: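 Chemicals were applied to AraC-treated rat primary cortical cells at DIV 7 and measured at DIV 12. Fixed cells were labelled for MAP2, synaptophysin and nuclei, and high-content imaging gave cell body synaptophysin spot counts per neuron relative to DMSO.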

[4] = CCTE_Mundy_HCI_hNP1_Pro_ResponderAvgInten: CCTE's Proliferation Assay in human neuroprogenitor cells, Mundy Lab (AID 2284224; active = hit-call score of the fitted dose curve at least 0.9, where 1 is the maximum)
In short: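 Proliferation was scored as BrdU labelling intensity in human neural progenitors derived from WA09 embryonic cells, measured 26.25 hours after chemical dosing. Activity was fitted relative to DMSO.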

[5] = UKN2_HCS_IMR90_cell_viability: Viability Assessment in the University of Konstanz (UKN) Leist Lab Neural Crest Cell Migration Assay in human induced IMR90 Pluripotent Stem Cells (UKN2) (AID 2284233);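 also: viability of neural crest cells differentiated from IMR90 iPSC measured by calcein-AM fluorescence imaging; cells exposed to compound for 24 h after a 24 h migration phase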
In short: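 Human IMR90-derived neural crest cells were allowed to migrate for 24 h into a cell-free zone, then exposed to test chemicals for 24 h. Calcein-AM and Hoechst staining with high-content imaging gave viability, analysed against DMSO baseline.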

[6] = CCTE_Mundy_HCI_Cortical_NOG_NeuronCount: CCTE's Neurite Outgrowth Assay in rat cortical cells for Neuron Count, Mundy Lab (AID 2284236; active = hit-call score of the fitted dose curve at least 0.9, where 1 is the maximum;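 also: neurons counted by imaging betaIII-tubulin and Hoechst stained cortical cells; cells exposed to compound for about 48 hours before fixation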)
In short: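 Read-out: neuron number by high-content imaging of betaIII-tubulin (Alexa Fluor-488) and Hoechst-labelled rat primary cortical cells.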

[7] = CCTE_Mundy_HCI_Cortical_NOG_BPCount: CCTE's Neurite Outgrowth Assay in rat cortical cells for Branch Point Count, Mundy Lab (AID 2284237)
In short: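 Measured 50.33 h after dosing, this morphology endpoint uses rat primary cortical cultures labelled for betaIII-tubulin. Branch points are quantified by high-content imaging, with DMSO as negative control and baseline.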

[8] = CCTE_Mundy_HCI_hNP1_Casp3_7: CCTE's Caspase-Glo 3/7 Assay in human neuroprogenitor cells for Apoptosis, Mundy Lab (AID 2284240)
In short: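 Apoptosis is scored by activated caspase-3/7 luminescence in WA09-derived neural progenitor cells, measured 26.5 h after chemical dosing. Values represent gain of signal relative to DMSO vehicle.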

[9] = CCTE_Mundy_HCI_hNP1_CellTiter: CCTE's Cell Titer-Glo 2 Assay in human neuroprogenitor cells for Viability, Mundy Lab (AID 2284241; active = hit-call score of the fitted dose curve at least 0.9, where 1 is the maximum)
In short: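 Human neural progenitor cells (hNP1, WA09-derived) were plated on poly-L-ornithine/laminin and grown 40 to 44 hours at 37 °C, 5% CO2 before chemical addition. Twenty-four hours later, ATP was measured by CellTiter-Glo luminescence; loss of signal versus DMSO indicates reduced viability.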

[10] = IUF_NPC2c_oligodendrocyte_migration_120hr: Leibniz Research Institute for Environmental Medicine (IUF) 120-hour Neural Progenitor Cell Migration Assay for Oligodendrocyte Migration (NPC2c) (AID 2284297);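 also: O4-positive oligodendrocyte migration distance divided by radial glia migration distance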
In short: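 Using fetal brain neural progenitor spheres differentiating in N2 medium at 37C, compounds were present for 120 h. Oligodendrocyte migration distance, normalized to radial glia migration, was measured from imaged O4 staining.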

[11] = IUF_NPC2a_radial_glia_migration_120hr: Leibniz Research Institute for Environmental Medicine (IUF) 120-hour Neural Progenitor Cell Migration Assay for Radial Glia Migration (NPC2a) (AID 2284298)
In short: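 Exposure of 0.3 mm primary hNPC spheres runs day 0 to 120 h with a half-volume medium change at day 3. Fixed cells get Hoechst staining; high-content analysis of nuclear positions yields radial glia migration distance per well, compared against DMSO controls.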

[12] = IUF_NPC2b_neuronal_migration_120hr: Leibniz Research Institute for Environmental Medicine (IUF) 120-hour Neural Progenitor Cell Migration Assay for Neuron Migration (NPC2b) (AID 2284300)
In short: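 Fetal human NPC spheres migrate on PDL/laminin during 120 h compound treatment; neuronal migration distance, glia-normalized, scored versus DMSO control.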

[13] = IUF_NPC3_neuronal_differentiation_120hr: Leibniz Research Institute for Environmental Medicine (IUF) 120-hour Neuronal Differentiation Assay (NPC3) (AID 2284301)
In short: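 Single 0.3 mm neurospheres from human fetal cortex were plated in differentiation medium containing test compound. Medium was half-replaced on day 3. After 120 h cells were fixed, immunostained and imaged, and neuronal fraction was scored against DMSO control.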

[14] = IUF_NPC4_neurite_length_120hr: Leibniz Research Institute for Environmental Medicine (IUF) 120-hour Neuronal Morphology Assay for Neurite Length (NPC4) (AID 2284302)
In short: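 Read-out is mean neurite length in µm of TUBB3-positive neurons, skeletonized from high-content fluorescence images after 120 h. Single 0.3 mm primary human neural progenitor spheres differentiated on poly-D-lysine/laminin under continuous compound exposure; DMSO was baseline.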

[15] = IUF_NPC5_oligodendrocyte_differentiation_120hr: Leibniz Research Institute for Environmental Medicine (IUF) 120-hour Oligodendrocyte Differentiation Assay (NPC5) (AID 2284304; active = hit-call score of the fitted dose curve at least 0.9, where 1 is the maximum;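 also: primary human fetal neural progenitor spheres plated to migrate and differentiate; share of O4-positive cells among Hoechst nuclei found by CNN image analysis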)
In short: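 After plating on poly-D-lysine/laminin, fetal-derived hNPC spheres differentiated for 120 h at 37C in compound-containing N2 medium, refreshed by half on day 3. O4 immunostaining over Hoechst nuclei in the migration zone gave oligodendrocyte percentage relative to DMSO.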

[16] = IUF_NPC4_neurite_area_120hr: Leibniz Research Institute for Environmental Medicine (IUF) 120-hour Neuronal Morphology Assay for Neurite Area (NPC4) (AID 2284305; active = hit-call score of the fitted dose curve at least 0.9, where 1 is the maximum)
In short: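 Neurite area is read out as the mean pixel area, excluding nuclei, of skeletonized TUBB3-positive neurons imaged after 120 h. Primary human neural progenitor spheres differentiated on poly-D-lysine/laminin with compound present from day 0. Activity was referenced to DMSO controls.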

[17] = IUF_NPC2-5_cytotoxicity_72hr: Cytotoxicity Assessment at 72 hours in the Leibniz Research Institute for Environmental Medicine (IUF) Neural Progenitor Cell Migration and Differentiation Assay for Cytotoxicity (NPC2-5) (AID 2284306; active = hit-call score of the fitted dose curve at least 0.9, where 1 is the maximum;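 also: LDH release into supernatant measured by resorufin fluorescence marking membrane damage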)
In short: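 Membrane integrity loss was scored from fluorescence (RFU) of resorufin generated by LDH in culture supernatant, 72 h after dosing. Differentiating human progenitor spheres received seven serial compound concentrations alongside a solvent control.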

[18] = IUF_NPC2-5_cytotoxicity_120hr: Cytotoxicity Assessment at 120 hours in the Leibniz Research Institute for Environmental Medicine (IUF) Neural Progenitor Cell Migration and Differentiation Assay (NPC2-5) (AID 2284307; active = hit-call score of the fitted dose curve at least 0.9, where 1 is the maximum)
In short: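 Membrane-integrity loss is quantified by LDH in supernatant after five days of exposure of migrating, differentiating human fetal NPC spheres; seven serially diluted concentrations are tested with DMSO kept at or below 0.1%.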

[19] = IUF_NPC2-5_cell_number_120hr: Cell Number Assessment at 120 hours in the Leibniz Research Institute for Environmental Medicine (IUF) Neural Progenitor Cell Migration and Differentiation Assay (NPC2-5) (AID 2284308);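 also: count of Hoechst-stained nuclei in migration zone around plated human neural progenitor spheres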
In short: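 Seven-point serial dilutions plus solvent control were applied to plated 0.3 mm hNPC spheres at differentiation start, with medium half-replaced at day 3. Nuclei positive for Hoechst in the migration zone were enumerated at 120 h.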

[20] = IUF_NPC2-5_viability_120hr: Viability Assessment at 120 hours in the Leibniz Research Institute for Environmental Medicine (IUF) Neural Progenitor Cell Migration and Differentiation Assay (NPC2-5) (AID 2284312)
In short: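 Alamar blue resorufin fluorescence read after 5 days of differentiation, with compound present from day 0 and replenished at day 3. Primary hNPC spheres on laminin-coated plates, 37C; seven concentrations plus solvent control, fitted against DMSO.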

[21] = CCTE_Mundy_HCI_iCellGluta_NOG_NeuriteLength: CCTE's Neurite Outgrowth Assay in iCellGluta cells for Neurite Length, Mundy Lab (AID 2284318; active = hit-call score of the fitted dose curve at least 0.9, where 1 is the maximum)
In short: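 Automated high-content imaging of betaIII-tubulin (Alexa Fluor-488) and Hoechst-stained cells gave neurite length, normalized to the DMSO baseline.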

[22] = IUF_NPC1_cytotoxicity_72hr: Cytotoxicity Assessment at 72 hours in the Leibniz Research Institute for Environmental Medicine (IUF) Neural Progenitor Cell Proliferation Assay (NPC1) (AID 2284332; active = hit-call score of the fitted dose curve at least 0.9, where 1 is the maximum;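 also: rising LDH signal means more cytotoxicity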)
In short: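 Human fetal neural progenitor spheres (0.3 mm) in EGF/FGF proliferation medium, 37C, exposed 72 h without renewal. LDH release in supernatant read by resorufin fluorescence; gain of signal scored relative to dynamic range.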

[23] = CCTE_Mundy_HCI_iCellGluta_NOG_NeuronCount: CCTE's Neurite Outgrowth Assay in iCellGluta cells for Neuron Count, Mundy Lab (AID 2284340; active = hit-call score of the fitted dose curve at least 0.9, where 1 is the maximum;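 also: cells fixed about 48 h after compound addition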)
In short: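 Neuron count read by automated high-content imaging of Hoechst 33342 and betaIII-tubulin/Alexa Fluor-488 labelling in human iPSC glutamatergic neurons. Activity fitted relative to DMSO.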

[24] = CCTE_Mundy_HCI_iCellGluta_NOG_NeuriteCount: CCTE's Neurite Outgrowth Assay in iCellGluta cells for Neurite Count, Mundy Lab (AID 2284342; active = hit-call score of the fitted dose curve at least 0.9, where 1 is the maximum;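 also: chemical exposure about 48 hours starting 2 hours after plating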)

Measured: outcome

CCCCCC(C)(CC)C(=O)NC (centres undefined)
inactive: [1] | [2] | [3] | [4] | [5] | [6] | [7] | [8] | [9] | [10] | [11] | [12] | [13] | [14] | [15] | [16] | [17] | [18] | [19] | [20] | [21] | [22] | [23] | [24]
